# PAX8 reporter – inhibitors of PAX8-driven TPO luciferase reporter, primary screen, RMG-I cells, single concentration | SteadyGlo, 24 h | 1.2% of 360,000 active | inhibition, % at 12.6 µM;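 active = mean replicate inhibition at least 60% with every replicate also reaching 60%; inconclusive = only one of the two criteria is met; inactive = mean below 60% and not all replicates reaching 60%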;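 note: luciferase light reporting Pax8 driven TPO promoter activity; plate controls were median of neutral control wells for no effect and mitoxantrone controls for full effect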
# EWS-Fli inh – EWS/Fli-driven NR0B1 reporter inhibitors, primary screen, A673 cells, NR0B1 luciferase, luminescence, MLPCN library. viability-normalised. inhibition, % at 12.6 µM. 0.67% of 350,000 active;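 active = mean inhibition of at least 50% after viability correction, with every replicate also passing that limit; inconclusive = mean reaches 50% but only one of two replicates passes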;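 note: firefly luciferase signal divided by Alamar Blue viability fluorescence both relative to DMSO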
# LGR2 antag – inhibitors of bursicon-induced LGR2 CRE-luciferase signal, primary screen, cell-based, HEK293, CRE-luciferase reporter, bursicon stimulation; bursicon-stimulated, 4 h; inhibition, % at 9.99 µM; 0.35% of 380,000 active; AID 720647, 2013;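 active = drop in luminescence signal, shown as inhibition above about 50% in the replicate tests, limit read from the data, passing the limit was not always enough; inconclusive = probably only some replicates passing the limit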;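 note: agonist challenge used bursicon conditioned medium at about half maximal strength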
# CFTR F508del cor – F508del CFTR correction, initial screen, CFBE line, single point | CFBE cells, YFP halide quenching; stimulated with forskolin plus potentiator P3; % fluorescence drop versus neutral controls | activity (quench increase), % at 7.58 µM | 0.36% of 350,000 active | AID 720511, 2013;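 active = mean added fluorescence quench of at least 8% versus neutral control, with both replicates also reaching 8%; inconclusive = only one of the mean or replicate conditions met; inactive = mean below 8% and not both replicates reaching 8%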;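 note: cells transiently co-express mutant CFTR-F508del with the halide-sensitive YFP; corrector assay measuring rescue of mutant channel to the surface after 24 h compound exposure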
# * marks the source's active call; other numbers are inactive results; ? = inconclusive; / = no result given. Hits are enriched below; roughly 1.8% of the tested compounds scored in any of these assays.
SMILES,PAX8 reporter,EWS-Fli inh,LGR2 antag,CFTR F508del cor
NC(=NCCc1ccccc1)NC(=O)c1cc(Cl)ccc1O,-100.5,-69.0,-23.0,0.6
CN(C)c1ccc(-c2nc3ccccc3n2C)cc1,/,/,73.9*,/
C(#Cc1ccccc1)C[N+]1(CC#Cc2cccc3ccccc23)CCCC1,63.4*,8.2,15.1,-3.6
CC(=C1C(=O)c2ccccc2C1=O)N1CCN(CCN=CC2=C(O)CC(C)(C)CC2=O)CC1,27.4,3.7,-27.9,0.7
CCOC(=O)c1sc(NC(=O)Cn2nnc3sc4c(c3c2=O)CCC(C(C)(C)C)C4)nc1C (configuration not stated),72.9*,2.9,-22.2,-1.5
CCOC(=O)/C(=C\c1ccc(N2CCC(c3ccccc3)=N2)cc1)C(C)=O,-134.3,-3.0,22.1,-0.2
CC[C@@]1(O)C(=O)OCc2c1cc1n(c2=O)Cc2cc3c(N)cccc3nc2-1,99.3*,?,/,1.5
O=C(Cn1ccc(C(F)(F)F)n1)Nc1cccc(S(=O)(=O)N2CCCCC2)c1,-4.1,-0.3,9.1,-1.2
CC(=O)Cn1nnc2sc3c(c2c1=O)CCC(C(C)(C)C)C3 (configuration not stated),-166.5,-80.2,-90.3,-2.5
COc1cccc(/C=N/Nc2ncnc(Cl)c2N)c1O,/,4.7,/,23.2*
O=C1/C(=C/c2ccccc2)CCc2ccc(Cl)nc21,0.5,-4.7,70.1*,1.5
CO/N=C\CC(=O)Nc1ccc(Cl)cc1Cl,16.3,19.8,25.4,10.7*
CCS(=O)(=O)N1CC(=O)N2[C@H](CO)[C@@H](c3ccc(-c4ccccc4F)cc3)[C@H]2C1,80.7*,10.7,-3.2,6.0
O=C(/C=C/c1ccc2ccccc2n1)N1CCN(S(=O)(=O)c2ccccc2F)CC1,58.6,9.7,14.4,-10.2
CCC(=O)N1C[C@@H](C)[C@@H](OC)CN(C)C(=O)c2ccc(NC(=O)Nc3ccc(Cl)cc3)cc2OC[C@H]1C,18.3,-0.7,11.1,2.4
CCCn1c(CN2CCN(C(=O)OCC)CC2)nc2cc(NC(=O)CC)ccc21,21.3,59.2*,13.7,8.6*
Clc1c2c(nc3ccccc13)CCC2,9.3,-4.4,-6.2,2.6
O=C(COC(=O)c1cnccn1)Nc1ccc(Cl)cn1,-19.6,8.1,10.1,1.0
COc1cc2c(c(OC)c1OC)-c1ccc(OC)c(=O)cc1C(NC(=O)c1ccccc1)CC2 (configuration not stated),69.9*,?,-18.1,2.4
CC(C)Cc1nnc(NC(=O)c2ccc(N3CCCC3=O)cc2)s1,-18.4,-3.4,-19.2,-0.4
COc1cc(CNc2ncnc3c2ncn3[C@H]2CN(Cc3ccc(-c4ccccc4)cc3)C[C@@H](CO)O2)cc(OC)c1OC,93.7*,35.0,15.0,0.0
COc1cccc(Cn2c(=O)c3ccccc3n3nc(C)cc23)c1,1.2,1.8,9.1,0.4
C[C@H]1CN([C@@H](C)CO)C(=O)c2c(c3ccccc3n2C)-c2ccccc2CO[C@@H]1CN(C)Cc1cccc(C(F)(F)F)c1,81.7*,3.0,16.3,-2.3
COc1ccc(CCNC(=O)[C@@H](NC(N)=O)C(C)C)cc1,11.0,-21.9,8.8,1.3
COc1cccc(C#Cc2ccc([C@H]3[C@@H](C#N)N(C(=O)C4CCCC4)[C@@H]3CO)cc2)c1,/,0.6,22.4,-1.1
COc1cc(C(=O)NCC2CCCO2)ccc1OCc1ccc(Cl)cc1 (configuration not stated),-36.7,-21.1,9.4,11.1*
O=C1NCCc2c1[nH]c1ccc([N+](=O)[O-])cc21,-0.9,2.1,3.8,11.4*
Cc1cccc(OCC(=O)Nc2ccc3c(c2)nc(CCN2CCN(c4ccccn4)CC2)n3C)c1,71.3*,/,15.3,0.8
CC(C)c1ccc(/C=N/Nc2ccc(C(=O)O)cc2)cc1,81.7*,74.7*,/,-1.3
FC(F)(F)c1nnc2c(Sc3ccc(Cl)cc3)nc3ccccc3n12,88*,/,/,/
